Assay outcomes deposited in PubChem by SRMLSC.
This is a sample that favours compounds with a hit; in the whole collection about 6.8% have one here.
Abs 340nm: compound light absorbance at 340 nm, profiling panel, artefact control, biochemical, MLSMR library, data from PS, PMK, MK assays. compound absorbance at 340 nm, fold over control. fold change at 10 µM. 65,000 tested, under 10 active. AID 708, 2007;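 active = at 10 µM dose, initial 340 nm absorbance at least 2 fold that of control wells; inactive = change under 2 fold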;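 note: initial absorbance extrapolated from kinetic A340 decline of NADH oxidation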
NADH coupling: inhibitors of PK/LDH coupling enzymes, profiling panel, artefact control, biochemical, MLSMR library; coupled PK/LDH NADH assays, four targets; actives 0.02% (n = 65,000); IC50, µM (highest dose often 10 µM), inactives show top-dose inhibition;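 active = single-dose screening hits from any of four coupled enzyme assays that gave an IC50 when retested across doses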;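 note: the DPM-DC format reads NADH fluorescence rather than 340 nm absorbance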
Spn DPM-DC inh: S. pneumoniae DPM-DC inhibitors, primary screen, biochemical, PK/LDH-coupled NADH fluorescence | purified DPM-DC | calls only at 10 µM | actives 0.49% (n = 65,000) | diphosphomevalonate decarboxylase (Streptococcus pneumoniae D39);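 active = the 320 compounds with the highest percent inhibition in the single-dose primary screen, excluding strongly autofluorescent ones, cut at about 32% in these data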;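 note: kinetic rate of NADH fluorescence loss reporting ADP formed by the decarboxylase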
PMK inhibit: S. pneumoniae PMK inhibitors, primary screen, biochemical, mevalonate pathway, pilot trial included; actives 0.49% (n = 65,000); purified PMK, PK/LDH-coupled NADH absorbance 340 nm; AID 539, 2006; inhibition, % at 10 µM;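 active = top-ranked compounds by inhibition in the single 10 µM screen, taking a fixed number of the strongest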;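 note: 0% = full reaction with DMSO carrier and 100% = background rate without enzyme reaction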
MK inhibit: S. pneumoniae MK inhibitors, primary screen, biochemical, PK/LDH-coupled NADH absorbance; mevalonate kinase [Streptococcus pneumoniae D39]; inhibition, % at 10 µM; purified MK, PK/LDH-coupled NADH absorbance 340 nm; actives 0.48% (n = 65,000); AID 555, 2006;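 active = ranked among the strongest by inhibition in the single 10 µM screen, a fixed top-ranked set picked for dose follow-up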
Fluor 339 460: intrinsic fluorescence of library compounds, ex339/em460 – biochemical, MLSMR library, data from DPM-DC assay, artefact control, profiling panel; compound autofluorescence, ex339/em460 nm, NADH buffer; active compounds read high; 1 = no-compound wells, NADH background; fluorescence fold increase at 10 µM; actives 5.5% (n = 65,000);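 active = at 10 µM, mean starting fluorescence two-fold or more over control wells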;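 note: signal is the first read of a kinetic run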
Active calls of the source: *.

Cc1cccc(OCc2nc(C#N)c(N3CC(C)CC(C)C3)o2)c1 (stereo not drawn) was read as Abs 340nm 1, NADH coupling 3%, Spn DPM-DC inh inactive, PMK inhibit 0, MK inhibit 8 and Fluor 339 460 1.1.
For COc1cc(NC(=O)c2ccco2)c(OC)cc1NC(=O)CCC(=O)Nc1cc(C)cc(C)c1 the results were Abs 340nm 1, NADH coupling 4%, Spn DPM-DC inh inactive, PMK inhibit 5, MK inhibit 0 and Fluor 339 460 1.1.
CC1(c2ccccn2)Nc2ccccc2-c2nc3ccccc3n21 (stereo not drawn) was read as Abs 340nm 1.1, NADH coupling 4%, PMK inhibit 5, MK inhibit 2 and Fluor 339 460 3.8*.
Screening CCOC(=O)N1CCC(NC(=O)c2ccc(CS(=O)(=O)c3ccccc3C)o2)CC1 returned Abs 340nm 1, NADH coupling 6%, Spn DPM-DC inh inactive, PMK inhibit 10, MK inhibit 3 and Fluor 339 460 0.97.
Screening CCOC(=O)CSc1nc(C)c2cc(OC)ccc2n1 returned Abs 340nm 1.1, NADH coupling 0%, PMK inhibit 0, MK inhibit 0 and Fluor 339 460 3.7*.
`O=c1cc(-c2ccccc2)c2ccc(O)c(CN3CCCCC3)c2o1` gave Abs 340nm 1.2, NADH coupling 5%, Spn DPM-DC inh inactive, PMK inhibit 4, MK inhibit 2 and Fluor 339 460 2.4*.
Screening Cc1cc(C(F)F)n2ncc(C(=O)NCc3ccccc3C(F)(F)F)c2n1 returned Abs 340nm 1, NADH coupling 9%, Spn DPM-DC inh inactive, PMK inhibit 21, MK inhibit 5 and Fluor 339 460 1.2.
For Cc1nc(-c2c(-c3ccc(O)cc3O)noc2C(F)(F)F)cs1 the results were Abs 340nm 1, NADH coupling 2%, Spn DPM-DC inh inactive, PMK inhibit 0, MK inhibit 5 and Fluor 339 460 1.
`CCOc1ccc2[nH]c(=O)c(=O)[nH]c2c1` gave Abs 340nm 1.1, NADH coupling 12%, Spn DPM-DC inh inactive, PMK inhibit 4, MK inhibit 16 and Fluor 339 460 2.2*.
CC(C)(C)OC(=O)N1CCCC1C(=O)NCCc1ccccc1 (stereo not drawn) was read as Abs 340nm 1, NADH coupling 4%, Spn DPM-DC inh inactive, PMK inhibit 3, MK inhibit 9 and Fluor 339 460 1.2.
CC1=CCC2C(=O)N(c3ccc(C)c(Br)c3)C(=O)C2C1 (stereo not drawn) was read as Abs 340nm 1, NADH coupling 2%, Spn DPM-DC inh inactive, PMK inhibit 0, MK inhibit 7 and Fluor 339 460 1.1.
`COc1ccccc1-c1c(C)nn2c(NCCN3CCCC3)cc(C)nc12` gave Abs 340nm 1.1, NADH coupling 2%, Spn DPM-DC inh inactive, PMK inhibit 5, MK inhibit 1 and Fluor 339 460 1.1.
Cc1ccc2oc(-c3ccc(NC(=O)CC(C)C)cc3)nc2c1 was read as Abs 340nm 1.1, NADH coupling 3%, PMK inhibit 4, MK inhibit 2 and Fluor 339 460 2.2*.
For CCOC(=O)CSc1nnc(-c2ccc(OC)cc2OC)o1 the results were Abs 340nm 1, NADH coupling 5%, Spn DPM-DC inh inactive, PMK inhibit 4, MK inhibit 7 and Fluor 339 460 1.1.
CCOc1ccc(C(C)(C)C)cc1S(=O)(=O)N1CCOCC1 was read as Abs 340nm 1, NADH coupling 7%, Spn DPM-DC inh inactive, PMK inhibit 0, MK inhibit 14 and Fluor 339 460 1.1.
CC(=O)NC(CCS(C)(=O)=O)C(=O)Nc1c(C)cccc1C (stereo not drawn) was read as Abs 340nm 1, NADH coupling 16%, Spn DPM-DC inh inactive, PMK inhibit 1, MK inhibit 47* and Fluor 339 460 1.3.
Screening COc1ccc2[nH]c(=O)c(CN(C)C(=O)COc3ccccc3)cc2c1 returned Abs 340nm 1, NADH coupling 15%, PMK inhibit 18, MK inhibit 11 and Fluor 339 460 3.4*.
Screening CC1(C)CC(=O)CC(C)(C)N1OC(=O)c1ccncc1 returned Abs 340nm 1.1, NADH coupling 5%, Spn DPM-DC inh inactive, PMK inhibit 5, MK inhibit 11 and Fluor 339 460 1.1.
Screening Cc1cccc(OCc2nc(C#N)c(NCCN(C)C)o2)c1 returned Abs 340nm 0.97, NADH coupling 2%, Spn DPM-DC inh inactive, PMK inhibit 9, MK inhibit 8 and Fluor 339 460 1.
`COC(=O)[C@@H](NC(=O)N1CCN(c2cccc(C(F)(F)F)c2)CC1)C(C)C` gave Abs 340nm 0.83, NADH coupling 15%, Spn DPM-DC inh inactive, PMK inhibit 30*, MK inhibit 14 and Fluor 339 460 0.98.
`COC(=O)c1ccc(C(=O)OC)c(NS(C)(=O)=O)c1` gave Abs 340nm 1, NADH coupling 5%, Spn DPM-DC inh inactive, PMK inhibit 0, MK inhibit 13 and Fluor 339 460 1.2.
COC(=O)c1[nH]c2ccc(C)cc2c1NC(=O)CN1CCN(c2ccccc2)CC1 was read as Abs 340nm 1.1, NADH coupling 9%, Spn DPM-DC inh inactive, PMK inhibit 17, MK inhibit 10 and Fluor 339 460 2.1*.
`CCOc1ccc2[nH]c(=O)c(CN(CCO)C(=O)CC)cc2c1` gave Abs 340nm 1.1, NADH coupling 12%, Spn DPM-DC inh inactive, PMK inhibit 5, MK inhibit 0 and Fluor 339 460 3.1*.
Screening COc1ccc(S(=O)(=O)Nc2ccc3oc(C)c(C(=O)O)c3c2)cc1 returned Abs 340nm 1.1, NADH coupling 3%, Spn DPM-DC inh inactive, PMK inhibit 0, MK inhibit 9 and Fluor 339 460 1.1.
Screening COCC(=O)N(Cc1cc2ccc(C)cc2[nH]c1=O)c1ccc(OC)cc1 returned Abs 340nm 1, NADH coupling 3%, Spn DPM-DC inh inactive, PMK inhibit 4, MK inhibit 5 and Fluor 339 460 1.2.
`CCNC(=O)NC(=O)COC(=O)c1ccccc1SCC(=O)NC(=O)NCC` gave Abs 340nm 1.1, NADH coupling 12%, PMK inhibit 0, MK inhibit 23 and Fluor 339 460 2.1*.
